PMC9911399, “Two distinct binding modes provide the RNA-binding protein RbFox with extraordinary sequence specificity”
Positions count from the first letter of the chain named. The full ranking holds about 16,000 sequences; the median of “ka relative to ugcaugu” is about 0.096, and the highest 2% start at about 0.35. Only a selection was taken, and the highest values are over-represented in it overall.

T1: RBFOX1 RRM RbFoxmut (Fox-RRM*) (Homo sapiens, UniProt Q9NWB1 109-208, R118D;E147R;N151S;E152T)
T1 sequence: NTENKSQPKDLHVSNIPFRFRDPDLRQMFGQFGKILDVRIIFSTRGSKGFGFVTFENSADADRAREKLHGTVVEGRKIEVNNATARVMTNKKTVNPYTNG

B1: UUGUGGU (DNA:RNA)
RNA: GGGAGACCGGAAUUCAGAUUGUCCUUGUGGUUUAAAUCCCGUCGUAGCCACCA
DNA 1: CAATCTGAATTCCGGTCTCCC
DNA 2: TGGTGGCTACGACGGGATT
B2: ACACGAA (DNA:RNA)
RNA: B1 RNA with U25A, U26C, G27A, U28C, G30A, U31A
DNA 1: CAATCTGAATTCCGGTCTCCC
DNA 2: TGGTGGCTACGACGGGATT
B3: GCGUAAC (DNA:RNA)
RNA: B1 RNA with U25G, U26C, G29A, G30A, U31C
DNA 1: CAATCTGAATTCCGGTCTCCC
DNA 2: TGGTGGCTACGACGGGATT
B4: GGACGCA (DNA:RNA)
RNA: B1 RNA with U25G, U26G, G27A, U28C, G30C, U31A
DNA 1: CAATCTGAATTCCGGTCTCCC
DNA 2: TGGTGGCTACGACGGGATT
B5: UUAGUGG (DNA:RNA)
RNA: B1 RNA with G27A, U28G, G29U, U31G
DNA 1: CAATCTGAATTCCGGTCTCCC
DNA 2: TGGTGGCTACGACGGGATT
B6: GCAUGCU (DNA:RNA)
RNA: B1 RNA with U25G, U26C, G27A, G30C
DNA 1: CAATCTGAATTCCGGTCTCCC
DNA 2: TGGTGGCTACGACGGGATT
B7: GUCAUGC (DNA:RNA)
RNA: B1 RNA with U25G, G27C, U28A, G29U, U31C
DNA 1: CAATCTGAATTCCGGTCTCCC
DNA 2: TGGTGGCTACGACGGGATT
B8: GCCAUGC (DNA:RNA)
RNA: B1 RNA with U25G, U26C, G27C, U28A, G29U, U31C
DNA 1: CAATCTGAATTCCGGTCTCCC
DNA 2: TGGTGGCTACGACGGGATT
B9: CGCAUGC (DNA:RNA)
RNA: B1 RNA with U25C, U26G, G27C, U28A, G29U, U31C
DNA 1: CAATCTGAATTCCGGTCTCCC
DNA 2: TGGTGGCTACGACGGGATT
B10: GUCCGCU (DNA:RNA)
RNA: B1 RNA with U25G, G27C, U28C, G30C
DNA 1: CAATCTGAATTCCGGTCTCCC
DNA 2: TGGTGGCTACGACGGGATT
B11: GACAUGC (DNA:RNA)
RNA: B1 RNA with U25G, U26A, G27C, U28A, G29U, U31C
DNA 1: CAATCTGAATTCCGGTCTCCC
DNA 2: TGGTGGCTACGACGGGATT
B12: GCAUUGC (DNA:RNA)
RNA: B1 RNA with U25G, U26C, G27A, G29U, U31C
DNA 1: CAATCTGAATTCCGGTCTCCC
DNA 2: TGGTGGCTACGACGGGATT
B13: ACAUGCU (DNA:RNA)
RNA: B1 RNA with U25A, U26C, G27A, G30C
DNA 1: CAATCTGAATTCCGGTCTCCC
DNA 2: TGGTGGCTACGACGGGATT
B14: GGCAUGC (DNA:RNA)
RNA: B1 RNA with U25G, U26G, G27C, U28A, G29U, U31C
DNA 1: CAATCTGAATTCCGGTCTCCC
DNA 2: TGGTGGCTACGACGGGATT
B15: UCUUCUA (DNA:RNA)
RNA: B1 RNA with U26C, G27U, G29C, G30U, U31A
DNA 1: CAATCTGAATTCCGGTCTCCC
DNA 2: TGGTGGCTACGACGGGATT
B16: CCUCCAG (DNA:RNA)
RNA: GGGAGACCGGAAUUCAGAUUGUCCCCUCCAGUUAAAUCCCGUCGUAGCCACCA
DNA 1: CAATCTGAATTCCGGTCTCCC
DNA 2: TGGTGGCTACGACGGGATT
B17: GAACAGU (DNA:RNA)
RNA: B1 RNA with U25G, U26A, G27A, U28C, G29A
DNA 1: CAATCTGAATTCCGGTCTCCC
DNA 2: TGGTGGCTACGACGGGATT
B18: ACGUGUG (DNA:RNA)
RNA: B1 RNA with U25A, U26C, G30U, U31G
DNA 1: CAATCTGAATTCCGGTCTCCC
DNA 2: TGGTGGCTACGACGGGATT
B19: CCCUACC (DNA:RNA)
RNA: B16 RNA with U27C, C28U, C29A, A30C, G31C
DNA 1: CAATCTGAATTCCGGTCTCCC
DNA 2: TGGTGGCTACGACGGGATT
B20: UAUCCCC (DNA:RNA)
RNA: B16 RNA with C25U, C26A, A30C, G31C
DNA 1: CAATCTGAATTCCGGTCTCCC
DNA 2: TGGTGGCTACGACGGGATT

Molecular target: T1, RBFOX1 RRM RbFoxmut (Fox-RRM*)
Assay: EMSA; HiTS-Eq, 1 nM pool, 10 min; buffer printed only for the single-RNA assays: 10 mM Tris pH 7.5, 150 mM NaCl, 3.4 mM EDTA, 0.001% NP-40, 30 C
Conditions: tags: His6 N-terminal (pET28a); label: 5' 32P
Method in brief: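 Purified RbFox RRM, wild type or mutant, was incubated for 10 min in 50 µL with 1 nM of a 5′-radiolabelled RNA pool carrying 7 randomized nucleotides, whose flanks were annealed to DNA oligonucleotides, over a series of increasing protein concentrations. Unbound RNA was resolved on 8% native PAGE, cut out, reverse-transcribed, barcoded by PCR and sequenced on an Illumina HiSeq 2500. Relative association constants were derived from changes in read counts for each RNA species versus the control reaction and normalised to the cognate motif.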

Compared with B1, B2 is lower in binding signal: 0.164 KA relative to UGCAUGU for the first, 0.0925 KA relative to UGCAUGU for the second.

First: B3
Second: B4
The binding signal of the first is lower: 0.0833 KA relative to UGCAUGU for the first, 0.12 KA relative to UGCAUGU for the second.

First: B5
Second: B6
The binding signal of the first is lower: 0.0929 KA relative to UGCAUGU for the first, 0.736 KA relative to UGCAUGU for the second.

First: B7
Second: B8
The binding signal of the first is higher: 0.19 KA relative to UGCAUGU for the first, 0.109 KA relative to UGCAUGU for the second.

First: B9
Second: B10
The binding signal of the first is higher: 0.951 KA relative to UGCAUGU for the first, 0.11 KA relative to UGCAUGU for the second.

First: B11
Second: B12
The binding signal of the first is lower: 0.0819 KA relative to UGCAUGU for the first, 0.134 KA relative to UGCAUGU for the second.

Compared with B13, B14 is higher in binding signal: 0.102 KA relative to UGCAUGU for the first, 0.739 KA relative to UGCAUGU for the second.

First: B15
Second: B16
The binding signal of the first is lower: 0.0886 KA relative to UGCAUGU for the first, 0.101 KA relative to UGCAUGU for the second.

Compared with B17, B18 is higher in binding signal: 0.0727 KA relative to UGCAUGU for the first, 0.203 KA relative to UGCAUGU for the second.

Compared with B19, B20 is lower in binding signal: 0.0909 KA relative to UGCAUGU for the first, 0.0611 KA relative to UGCAUGU for the second.
